About 7,900 targets were measured; listed, in parts, are those with a hit and a random draw of the rest. About 0.6% of all pairs of compound and target were hits.
Columns and labels:
Test in all cases: log2 fold change, soluble protein after heating vs DMSO (PISA); higher = thermal stabilisation; K562 cells, 10 uM, 30 min; active = over 0.2 and 3.5 SD of the protein, either way, in both replicates (recomputed)
[1] = compound: C1=CC=C(C=C1)[C@H](COC2=CC3=C(C=C2)NC(=O)N3)NC(=O)C4=CC=CN(C4=O)CC5=CC(=C(C=C5)F)F
Summary of the method: (§1)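 For each measurement, 10 μM compound was applied for 30 min to K562 cells at 2×10^6 cells/mL. Aliquots were heated for 3 min across 48°C-58°C, pooled, and extracted in PBS with 0.5% NP-40 at 4°C; the supernatant after 21,000xg for 90 min was soluble protein. This was quantified by TMTpro 16plex LC-MS/MS with channel sums equalised, and thermal stability was reported relative to control samples from duplicates, on a log2 fold-change scale.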

[2] = compound: CC1=C(SC2=C1C(=N[C@H](C3=NN=C(N32)C)CC(=O)N)C4=CC=C(C=C4)Cl)C
Summary of the method: as §1

[3] = compound: CC1=C2C(=CC=C1)N=C(N(C2=O)C3=CC=CC=C3C)CN4C=NC5=C(N=CN=C54)N
Summary of the method: as §1

[4] = compound: Cc1sc2c(c1C)C(c1ccc(Cl)cc1)=N[C@@H](CC(=O)OC(C)(C)C)c1nnc(C)n1-2
Summary of the method: as §1

[5] = compound: c1ccc([C@@H]2C[C@H]2NC2CCNCC2)cc1
Summary of the method: as §1

Measured: log2 fold change

RNF14 (UniProt Q9UBS8)
Sequence of UniProt Q9UBS8 (Q9UBS8 whole entry, looked up): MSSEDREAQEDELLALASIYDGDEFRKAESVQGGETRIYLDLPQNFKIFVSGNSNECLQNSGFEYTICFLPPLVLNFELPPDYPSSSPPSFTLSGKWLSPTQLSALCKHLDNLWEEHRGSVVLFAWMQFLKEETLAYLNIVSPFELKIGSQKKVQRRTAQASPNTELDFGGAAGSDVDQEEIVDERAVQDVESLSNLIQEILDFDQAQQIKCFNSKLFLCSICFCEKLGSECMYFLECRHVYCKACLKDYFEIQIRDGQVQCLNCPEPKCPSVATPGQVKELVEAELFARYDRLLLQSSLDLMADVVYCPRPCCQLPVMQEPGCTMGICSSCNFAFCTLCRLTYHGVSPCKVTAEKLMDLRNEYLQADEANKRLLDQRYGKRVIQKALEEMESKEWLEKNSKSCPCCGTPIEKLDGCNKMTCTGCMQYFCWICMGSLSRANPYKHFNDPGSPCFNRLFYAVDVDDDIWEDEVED
inactive: [1] -0.031 | [2] -0.005 | [3] -0.048 | [4] -0.013 | [5] 0.03

RAB3IL1 (UniProt E9PK89)
inactive: [1] 0.05 | [2] 0.259 | [3] -0.107 | [4] 0.15 | [5] -0.136

RAB3GAP2 (UniProt Q9H2M9)
Sequence of UniProt Q9H2M9 (Q9H2M9 whole entry, looked up): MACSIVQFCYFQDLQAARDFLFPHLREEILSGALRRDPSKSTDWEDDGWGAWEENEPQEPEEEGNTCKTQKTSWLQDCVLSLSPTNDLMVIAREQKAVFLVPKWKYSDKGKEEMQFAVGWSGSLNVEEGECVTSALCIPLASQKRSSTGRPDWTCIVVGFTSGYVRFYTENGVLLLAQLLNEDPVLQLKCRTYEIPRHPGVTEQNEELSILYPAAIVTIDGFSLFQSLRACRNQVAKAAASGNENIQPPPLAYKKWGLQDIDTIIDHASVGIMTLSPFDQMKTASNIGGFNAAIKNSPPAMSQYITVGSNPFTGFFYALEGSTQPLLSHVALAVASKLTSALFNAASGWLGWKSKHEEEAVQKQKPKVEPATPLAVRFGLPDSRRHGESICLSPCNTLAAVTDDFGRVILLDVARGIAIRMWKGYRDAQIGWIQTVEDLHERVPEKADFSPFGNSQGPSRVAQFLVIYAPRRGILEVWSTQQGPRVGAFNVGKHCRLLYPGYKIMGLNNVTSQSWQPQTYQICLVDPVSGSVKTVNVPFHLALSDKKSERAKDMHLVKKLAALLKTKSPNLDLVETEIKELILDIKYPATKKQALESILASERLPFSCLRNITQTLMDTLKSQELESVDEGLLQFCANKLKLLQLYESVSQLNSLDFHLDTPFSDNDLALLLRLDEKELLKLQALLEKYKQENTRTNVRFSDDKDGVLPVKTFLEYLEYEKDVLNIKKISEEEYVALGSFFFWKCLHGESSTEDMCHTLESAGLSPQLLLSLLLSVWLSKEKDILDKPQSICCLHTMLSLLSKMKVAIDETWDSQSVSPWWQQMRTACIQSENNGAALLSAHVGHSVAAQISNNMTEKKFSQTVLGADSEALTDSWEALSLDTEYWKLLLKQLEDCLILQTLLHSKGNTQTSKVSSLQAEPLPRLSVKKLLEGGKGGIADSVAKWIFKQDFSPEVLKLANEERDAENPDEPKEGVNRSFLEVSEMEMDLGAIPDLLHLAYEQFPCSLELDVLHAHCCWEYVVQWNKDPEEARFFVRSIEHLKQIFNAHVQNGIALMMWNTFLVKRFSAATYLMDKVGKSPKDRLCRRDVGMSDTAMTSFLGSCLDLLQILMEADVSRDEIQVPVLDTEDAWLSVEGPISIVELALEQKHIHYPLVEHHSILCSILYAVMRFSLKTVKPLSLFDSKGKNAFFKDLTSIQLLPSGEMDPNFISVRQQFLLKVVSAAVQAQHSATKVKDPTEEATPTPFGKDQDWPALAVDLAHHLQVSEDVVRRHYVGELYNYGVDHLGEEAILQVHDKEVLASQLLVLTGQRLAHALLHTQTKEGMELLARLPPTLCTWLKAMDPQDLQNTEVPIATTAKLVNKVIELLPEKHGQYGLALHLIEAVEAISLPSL
inactive: [1] -0.023 | [2] -0.07 | [3] 0.051 | [4] 0.04 | [5] 0.001

RPTOR (UniProt Q8N122)
inactive: [1] -0.022 | [2] -0.015 | [3] 0.095 | [4] -0.02 | [5] 0.032

RRAGC (UniProt Q9HB90)
inactive: [1] 0.009 | [2] 0.104 | [3] 0.095 | [4] -0.041 | [5] 0.009

SCLT1 (UniProt Q96NL6)
inactive: [1] 0.078 | [2] 0.215 | [3] 0.222 | [4] 0.001 | [5] -0.039

SESN2 (UniProt P58004)
inactive: [1] -0.03 | [2] -0.031 | [3] 0.067 | [4] 0.066 | [5] -0.028

RTF2 (UniProt Q9BY42)
Sequence of UniProt Q9BY42 (Q9BY42 whole entry, looked up): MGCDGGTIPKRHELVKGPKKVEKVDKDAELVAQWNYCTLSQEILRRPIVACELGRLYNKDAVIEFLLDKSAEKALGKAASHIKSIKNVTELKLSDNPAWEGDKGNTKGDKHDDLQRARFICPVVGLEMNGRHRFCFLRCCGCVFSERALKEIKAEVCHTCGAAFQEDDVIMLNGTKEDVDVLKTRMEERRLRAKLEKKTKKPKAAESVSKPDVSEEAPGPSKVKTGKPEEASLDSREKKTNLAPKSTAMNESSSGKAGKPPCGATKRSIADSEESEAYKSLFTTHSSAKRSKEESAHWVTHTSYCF
inactive: [1] 0.054 | [2] -0.009 | [3] 0.068 | [4] -0.038 | [5] 0.045

RSF1 (UniProt Q96T23)
Sequence of UniProt Q96T23 (Q96T23 whole entry, looked up): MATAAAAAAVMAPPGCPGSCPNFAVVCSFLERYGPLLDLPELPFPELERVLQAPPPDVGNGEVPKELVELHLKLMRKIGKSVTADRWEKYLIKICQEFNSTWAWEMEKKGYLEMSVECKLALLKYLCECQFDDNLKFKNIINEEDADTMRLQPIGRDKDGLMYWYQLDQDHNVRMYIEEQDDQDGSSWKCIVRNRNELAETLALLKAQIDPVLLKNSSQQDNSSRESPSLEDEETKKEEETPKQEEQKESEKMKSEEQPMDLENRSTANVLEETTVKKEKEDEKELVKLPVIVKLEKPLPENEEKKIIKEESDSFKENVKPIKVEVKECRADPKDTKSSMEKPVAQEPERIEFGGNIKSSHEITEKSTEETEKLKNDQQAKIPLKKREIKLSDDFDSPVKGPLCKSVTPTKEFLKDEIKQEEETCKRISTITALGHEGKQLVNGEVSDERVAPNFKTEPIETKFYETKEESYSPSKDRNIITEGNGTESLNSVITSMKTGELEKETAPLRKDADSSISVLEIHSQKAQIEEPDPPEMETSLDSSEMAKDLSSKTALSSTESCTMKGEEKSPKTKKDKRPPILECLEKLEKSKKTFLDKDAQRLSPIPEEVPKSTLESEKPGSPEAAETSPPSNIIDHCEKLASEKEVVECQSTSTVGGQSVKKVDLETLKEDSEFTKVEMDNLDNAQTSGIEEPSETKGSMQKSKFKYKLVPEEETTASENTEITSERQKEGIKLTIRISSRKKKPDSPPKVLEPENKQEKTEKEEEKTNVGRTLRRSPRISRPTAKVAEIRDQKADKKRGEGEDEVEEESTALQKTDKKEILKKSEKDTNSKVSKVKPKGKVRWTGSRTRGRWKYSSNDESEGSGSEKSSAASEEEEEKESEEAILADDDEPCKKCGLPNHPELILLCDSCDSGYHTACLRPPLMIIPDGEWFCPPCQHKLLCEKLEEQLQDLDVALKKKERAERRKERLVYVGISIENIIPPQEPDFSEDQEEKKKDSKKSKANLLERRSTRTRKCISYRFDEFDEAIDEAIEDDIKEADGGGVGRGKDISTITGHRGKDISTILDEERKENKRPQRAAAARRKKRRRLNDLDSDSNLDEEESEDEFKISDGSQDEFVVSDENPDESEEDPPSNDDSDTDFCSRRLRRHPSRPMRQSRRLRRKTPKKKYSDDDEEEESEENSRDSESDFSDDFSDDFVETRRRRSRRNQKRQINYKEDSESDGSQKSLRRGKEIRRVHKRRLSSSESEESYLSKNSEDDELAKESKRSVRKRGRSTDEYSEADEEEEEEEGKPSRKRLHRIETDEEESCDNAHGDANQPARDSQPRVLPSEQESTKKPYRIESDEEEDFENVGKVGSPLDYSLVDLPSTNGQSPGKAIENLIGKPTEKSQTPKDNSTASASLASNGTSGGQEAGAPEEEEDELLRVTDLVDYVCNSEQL
inactive: [1] -0.102 | [2] 0.091 | [3] 0.096 | [4] -0.061 | [5] -0.018

RALGPS2 (UniProt Q86X27)
Sequence of UniProt Q86X27 (Q86X27 whole entry, looked up): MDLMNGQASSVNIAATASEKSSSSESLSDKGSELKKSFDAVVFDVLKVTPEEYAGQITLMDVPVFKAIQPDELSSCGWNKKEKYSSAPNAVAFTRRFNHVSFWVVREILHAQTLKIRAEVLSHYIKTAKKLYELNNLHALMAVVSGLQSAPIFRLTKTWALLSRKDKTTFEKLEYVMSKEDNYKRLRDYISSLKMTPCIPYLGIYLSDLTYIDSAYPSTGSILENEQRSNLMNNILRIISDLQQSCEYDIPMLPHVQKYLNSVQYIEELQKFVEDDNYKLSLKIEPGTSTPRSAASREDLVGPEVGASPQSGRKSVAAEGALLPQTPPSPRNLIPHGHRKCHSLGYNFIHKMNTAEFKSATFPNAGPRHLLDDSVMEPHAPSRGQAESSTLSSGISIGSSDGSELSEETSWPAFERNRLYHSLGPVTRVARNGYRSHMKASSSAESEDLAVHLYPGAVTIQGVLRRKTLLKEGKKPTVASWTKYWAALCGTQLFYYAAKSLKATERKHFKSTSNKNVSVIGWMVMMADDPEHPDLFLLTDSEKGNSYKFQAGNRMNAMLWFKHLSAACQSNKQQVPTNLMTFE
inactive: [1] -0.069 | [2] 0.073 | [3] -0.093 | [4] 0.116 | [5] -0.01

RIPK1 (UniProt Q13546)
Sequence of UniProt Q13546 (Q13546 whole entry, looked up): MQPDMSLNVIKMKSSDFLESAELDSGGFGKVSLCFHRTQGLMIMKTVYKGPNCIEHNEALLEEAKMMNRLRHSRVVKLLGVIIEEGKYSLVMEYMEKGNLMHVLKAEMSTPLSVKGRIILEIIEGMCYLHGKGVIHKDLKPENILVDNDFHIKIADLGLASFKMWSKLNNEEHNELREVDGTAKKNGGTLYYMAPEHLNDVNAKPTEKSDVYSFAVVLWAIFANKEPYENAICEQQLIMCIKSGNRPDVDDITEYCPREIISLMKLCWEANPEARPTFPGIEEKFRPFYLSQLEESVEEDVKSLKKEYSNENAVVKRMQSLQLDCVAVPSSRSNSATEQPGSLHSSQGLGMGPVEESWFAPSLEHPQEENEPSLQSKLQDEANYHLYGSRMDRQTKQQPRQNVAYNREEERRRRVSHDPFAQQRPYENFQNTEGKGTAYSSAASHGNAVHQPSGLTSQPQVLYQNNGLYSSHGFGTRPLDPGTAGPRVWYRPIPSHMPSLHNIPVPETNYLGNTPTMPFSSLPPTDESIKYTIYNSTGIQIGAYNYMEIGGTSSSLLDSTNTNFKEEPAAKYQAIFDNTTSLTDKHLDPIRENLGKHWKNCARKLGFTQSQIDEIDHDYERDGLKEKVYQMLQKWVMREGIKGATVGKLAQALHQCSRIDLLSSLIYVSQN
inactive: [1] -0.058 | [2] -0.134 | [3] 0.033 | [4] -0.048 | [5] -0.049

RPS18 (UniProt P62269)
inactive: [1] 0.088 | [2] -0.125 | [3] -0.04 | [4] 0.099 | [5] 0.004

SLC12A5 (UniProt Q9H2X9)
inactive: [1] 0.102 | [2] 0.099 | [3] 0.066 | [4] -0.064 | [5] 0.055

RAD50 isoform 2 (UniProt Q92878)
inactive: [1] -0.006 | [2] 0.017 | [3] 0.061 | [4] 0 | [5] 0.014
